# According to PubChem BioAssay:
# Values joined by “and” are separate entries in the source; they are usually repeats but may differ in a detail not shown here. Equal entries are not always repeated. Inconclusive results are not listed. Active and inactive are the calls of the source.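 The calls were made as follows, unless noted: active = compounds whose cell count with miR-34 switched on is under 0.7 times the count with it off; inactive = the rest.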
# Columns and labels:
# [1] = viability loss in pontine glioma line – cell-based, SU-DIPG-XXV, MIPE5.0, CellTiter-Glo, qHTS, dose response (AID 1347065; cut-off not given, nearly all actives have AC50 up to about 26 µM;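 also: cells exposed to compound for 48 hours before ATP readout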); settings: CellTiter-Glo ATP luminescence
# [2] = JHH-DIPG-1 glioma cell viability, MIPE5.0 library, CellTiter-Glo luminescence, qHTS (AID 1347067; cut-off not given, nearly all actives have AC50 up to about 26 µM;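 also: cells exposed to compound for 48 hours before readout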); settings: JHH-DIPG-1 glioma viability, CellTiter-Glo ATP luminescence
# [3] = SU-DIPG-XXV glioma cell viability, MIPE5.0 library, qHTS (AID 1347068; cut-off not given, nearly all actives have IC50 up to about 30 µM)
# [4] = sensitizers of A549 cells to miR-34 induction, primary screen, imaging, A549 dox-inducible miR-34, nuclei and caspase counts (AID 1347080); settings: A549 miR-34 inducible, Hoechst nuclei count, 48 h
# [5] = phospholipid biosynthesis inhibitors in animal cells, primary screen, cell-based, LOPAC library, screen 4 (AID 1347384; call rule not given here); settings: phospholipid biosynthesis inhibition screen, at 10 µM
# [6] = survival rescue of mitochondrial mutant cells in low glucose, primary screen, MELAS cybrids, Rieske KO mouse fibroblasts, CellTiter-Glo (AID 1508586;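 active = mean z-score across replicates of 1.96 or higher in either the MELAS or the Rieske mutant cell line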;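 also: z relative to plate mean and SD of compound and empty wells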)
# [7] = target: NAD(+) hydrolase SARM1 (Homo sapiens) (UniProt Q6SZW1); test: SARM1 TIR NADase inhibitors, cell lysate, NAD-Glo luminescence (AID 1508614;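 active = compound whose remaining NAD level is above about 45 nM, limit read from the data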;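 also: higher remaining NAD means stronger inhibition of SARM1 NADase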); settings: SAM-TIR HEK293T lysate NADase, at 1 µM, stronger effect = higher value
# [8] = target: Mitogen-activated protein kinase 7 (Homo sapiens) (UniProt Q13164); test: ERK5 transactivation activators in reporter cells, primary screen, cell-based, HTS (AID 1508626;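 active = luciferase signal above three times the same-plate solvent-only control wells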;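 also: luciferase driven by Gal4-ERK5 fusion binding five Gal4 sites before minimal TATA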); settings: HeLa Gal4-ERK5 transactivation, 18 h, at 5 µM, stronger effect = higher value
# [9] = viability rescue of complex I mutant cybrids, primary screen, cell-based, galactose medium, ATP luminescence (AID 1645843;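 active = z-score of at least 1.8 in each of two replicates, scored against plate mean and spread of sample wells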;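 also: positive z means more ATP and so rescue of galactose-driven cybrid death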); settings: complex I mutant cybrid cells, 72 h, stronger effect = higher value
# [10] = SU-DIPG-VI glioma cell viability, MIPE4.0 library, CellTiter-Glo luminescence, qHTS (AID 1347066; cut-off not given, nearly all actives have AC50 up to about 30 µM;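 also: cells exposed to compound for 48 hours before readout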); settings: CellTiter-Glo ATP luminescence
# [11] = LFS_MB_P medulloblastoma growth inhibition, cell-based, chromothripsis tumors, cisplatin or BGB combos (AID 1671449; in the data active = inhibition above about 80%;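 also: cells exposed for 96 hours; 0% = vehicle DMSO and 100% = killing by high DMSO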); settings: LFS_MB_P medulloblastoma cells
# [12] = HDN33 neuroblastoma growth inhibition, cell-based, chromothripsis tumors, cisplatin or BGB combos (AID 1671450; in the data active = inhibition above about 80%;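 also: cells exposed to compound for four days; 0% = vehicle DMSO and 100% = cell killing by high DMSO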); settings: HDN33 neuroblastoma cells, stronger effect = higher value
# [13] = ICB984 medulloblastoma cell growth inhibition, synergistic combos for chromothripsis tumors, cisplatin or BGB combos (AID 1671451; call rule not given here;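 also: cells exposed for 96 hours before readout; 0% = vehicle DMSO and 100% = killing by high DMSO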); settings: ICB984 medulloblastoma cells, drug combinations, stronger effect = higher value
# [14] = LFS_MB_1R medulloblastoma cell growth inhibition, synergistic combos for chromothripsis tumors, cisplatin or BGB combos (AID 1671452; in the data active = inhibition above about 80%;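 also: cells exposed for 96 hours before readout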); settings: LFS_MB_1R medulloblastoma cells, stronger effect = higher value
# [15] = HTB85 osteosarcoma cell growth inhibition, synergistic combos for chromothripsis tumors, BGB or cisplatin IC20 combos (AID 1671453; in the data active = inhibition above about 80%;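 also: cells exposed for 96 hours before readout; 0% = vehicle DMSO and 100% = high DMSO killing control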); settings: HTB85 osteosarcoma cells, drug combinations, stronger effect = higher value
# [16] = CRL2098 osteosarcoma cell growth inhibition, synergistic combos for chromothripsis tumors, BGB or cisplatin IC20 combos (AID 1671454; in the data active = inhibition above about 80%;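 also: cells exposed for 96 h before readout; 0% = vehicle DMSO and 100% = killing by high DMSO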); settings: CRL2098 osteosarcoma cells, drug combinations, stronger effect = higher value
# [17] = HD-MB03 medulloblastoma cell growth inhibition, synergistic combos for chromothripsis tumors, BGB or cisplatin IC20 combos (AID 1671455; in the data active = inhibition above about 83%;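 also: 0% = vehicle DMSO and 100% = high DMSO as cytotoxic control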); settings: HD-MB03 medulloblastoma cells, stronger effect = higher value
# [18] = modifiers of HSF1 nuclear foci, imaging, Selleck Cancer Library (AID 1347162; in the data active = plate-normalised HSF1 focus index below about 0.46); settings: human cells, at 10 µM; SSMD: measured here: HSF1 foci SSMD mean; cell count: measured here: cell number; plate-normalised HSF1 focus index: stronger effect = lower value
# [19] = stronger effect = lower value, cell number ratio, induced over uninduced
# [20] = measured here: relative caspase fold change +Dox/-Dox
# [21] = measured here: total cells with miR-34 induction, stronger effect = lower value
# [22] = measured here: total cells without miR-34 induction
# [23] = MELAS cybrid survival, CellTiter-Glo 48 h, stronger effect = higher value
# [24] = Rieske KO mouse fibroblast survival, CellTiter-Glo 72 h
# [25] = at 0.5 µM, stronger effect = higher value
# [26] = measured here: combination with BGB IC20, at 0.005 µM
# [27] = measured here: combination with BGB IC40, at 0.005 µM
# [28] = measured here: combination with BGB IC40, at 0.05 µM
# [29] = measured here: combination with cisplatin, at 0.5 µM, stronger effect = higher value
# [30] = measured here: combination with cisplatin, at 5 µM, stronger effect = higher value
# [31] = measured here: with BGB IC20 combination, at 0.5 µM
# [32] = measured here: with cisplatin IC20 combination, at 0.5 µM
# Chain of NAD(+) hydrolase SARM1 (Homo sapiens) (Q6SZW1 whole entry, looked up, the tested form may be a part): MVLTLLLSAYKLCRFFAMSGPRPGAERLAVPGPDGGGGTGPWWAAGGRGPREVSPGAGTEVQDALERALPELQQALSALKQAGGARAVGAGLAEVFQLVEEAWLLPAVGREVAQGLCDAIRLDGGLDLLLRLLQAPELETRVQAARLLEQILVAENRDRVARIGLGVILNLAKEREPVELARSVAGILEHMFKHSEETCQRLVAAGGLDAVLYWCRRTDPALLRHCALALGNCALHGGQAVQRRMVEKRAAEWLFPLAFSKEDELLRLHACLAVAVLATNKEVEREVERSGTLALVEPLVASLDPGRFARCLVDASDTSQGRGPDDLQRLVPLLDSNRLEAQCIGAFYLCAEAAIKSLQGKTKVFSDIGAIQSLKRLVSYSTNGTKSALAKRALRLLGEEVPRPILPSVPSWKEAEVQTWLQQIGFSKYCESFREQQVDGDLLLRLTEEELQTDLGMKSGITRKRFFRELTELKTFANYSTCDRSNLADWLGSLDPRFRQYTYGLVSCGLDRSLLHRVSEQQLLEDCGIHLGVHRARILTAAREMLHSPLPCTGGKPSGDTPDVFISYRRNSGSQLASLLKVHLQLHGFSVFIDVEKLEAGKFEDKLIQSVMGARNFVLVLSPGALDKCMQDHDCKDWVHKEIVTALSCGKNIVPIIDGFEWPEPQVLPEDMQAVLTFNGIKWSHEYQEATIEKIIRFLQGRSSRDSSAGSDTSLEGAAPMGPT
# Chain of Mitogen-activated protein kinase 7 (Homo sapiens) (Q13164 whole entry, looked up, the tested form may be a part): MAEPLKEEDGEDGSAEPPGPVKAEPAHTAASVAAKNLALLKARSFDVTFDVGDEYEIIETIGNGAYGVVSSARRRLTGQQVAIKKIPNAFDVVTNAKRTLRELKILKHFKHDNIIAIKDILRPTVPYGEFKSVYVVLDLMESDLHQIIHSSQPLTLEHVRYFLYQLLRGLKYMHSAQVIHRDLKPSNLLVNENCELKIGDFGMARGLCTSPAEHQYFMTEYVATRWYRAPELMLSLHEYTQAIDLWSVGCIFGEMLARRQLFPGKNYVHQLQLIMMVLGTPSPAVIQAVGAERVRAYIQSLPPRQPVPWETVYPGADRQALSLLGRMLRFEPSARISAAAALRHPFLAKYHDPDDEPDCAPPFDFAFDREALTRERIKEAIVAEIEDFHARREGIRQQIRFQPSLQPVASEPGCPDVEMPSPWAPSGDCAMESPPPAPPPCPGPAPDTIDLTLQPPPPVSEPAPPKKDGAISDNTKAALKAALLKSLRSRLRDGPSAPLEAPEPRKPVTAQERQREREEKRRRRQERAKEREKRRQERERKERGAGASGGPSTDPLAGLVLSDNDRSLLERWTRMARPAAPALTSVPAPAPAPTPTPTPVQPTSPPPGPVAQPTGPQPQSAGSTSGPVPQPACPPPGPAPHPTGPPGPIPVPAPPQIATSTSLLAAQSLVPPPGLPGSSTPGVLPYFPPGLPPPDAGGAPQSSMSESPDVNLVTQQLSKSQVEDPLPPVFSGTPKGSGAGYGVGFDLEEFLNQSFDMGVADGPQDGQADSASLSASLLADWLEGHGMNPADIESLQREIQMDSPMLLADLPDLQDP
compound,measurement,setting,value
CCCN(CCC)C(=O)C(CCC(=O)O)NC(=O)c1ccccc1 (stereo unspecified),outcome,[1],inactive
same,outcome,[2],inactive
same,outcome,[3],inactive
same,fold change,[4]; [19],1.06 (inactive) and 0.936 (inactive) and 0.845 (inactive)
same,fold change,[4]; [20],0.941 and 0.892 and 4.08
same,cell count,[4]; [21],10500 and 8340 and 11300
same,cell count,[4]; [22],9940 and 8900 and 13400
same,outcome,[5],inactive
same,z-score,[6]; [23],-1.04 (inactive)
same,z-score,[6]; [24],-0.386
same,remaining NAD,[7],10 nM (inactive)
same,luciferase signal,[8],108 AU (inactive)
same,z-score,[9],0.665 (inactive)
NNc1nncc2ccccc12,outcome,[1],inactive
same,outcome,[10],inactive
same,outcome,[2],inactive
same,fold change,[4]; [19],1.01 (inactive) and 0.821 (inactive)
same,fold change,[4]; [20],1.23 and 1.05
same,cell count,[4]; [21],10000 and 10300
same,cell count,[4]; [22],9890 and 12600
same,outcome,[5],inactive
same,remaining NAD,[7],10 nM (inactive)
same,luciferase signal,[8],280 AU (active)
same,z-score,[9],0.12 (inactive)
Cc1ccsc1C(=CCCN1CCC[C@@H](C(=O)O)C1)c1sccc1C,outcome,[1],inactive
same,outcome,[2],inactive
same,outcome,[3],inactive
CC(=O)O[C@]1(C(C)=O)CC[C@H]2[C@@H]3C=C(Cl)C4=CC(=O)[C@@H]5C[C@@H]5[C@]4(C)[C@H]3CC[C@@]21C,AC50,[1],33.2 µM (active)
same,outcome,[10],inactive
same,outcome,[3],inactive
same,fold change,[4]; [19],0.956 (inactive) and 0.85 (inactive)
same,fold change,[4]; [20],1.52 and 2.1
same,cell count,[4]; [21],8890 and 7970
same,cell count,[4]; [22],9300 and 9380
same,outcome,[5],inactive
same,z-score,[6]; [23],-0.4 (inactive)
same,z-score,[6]; [24],-0.158
same,remaining NAD,[7],10 nM (inactive)
same,luciferase signal,[8],52 AU (inactive)
same,z-score,[9],1.89 (inactive) and 0.36 (inactive)
O=NN(CCCl)C(=O)NCCCl,outcome,[1],inactive
same,outcome,[2],inactive
same,outcome,[3],inactive
same,fold change,[4]; [19],0.948 (inactive) and 0.902 (inactive)
same,fold change,[4]; [20],1.47 and 4.57
same,cell count,[4]; [21],8130 and 9540
same,cell count,[4]; [22],8570 and 10600
same,outcome,[5],inactive
same,remaining NAD,[7],10 nM (inactive)
same,luciferase signal,[8],204 AU (inactive)
same,z-score,[9],-0.84 (inactive)
same,inhibition,[11]; [25],-2.88% (inactive)
same,inhibition,[11]; [26],-4.26%
same,inhibition,[11]; [27],-31.6%
same,inhibition,[11]; [28],-3.31%
same,inhibition,[11]; [29],2.24%
same,inhibition,[11]; [30],-36.8%
same,inhibition,"[12]; BGB combo, at 5 µM",-14.5%
same,inhibition,[12]; at 0.5 µM,6.29% (inactive)
same,inhibition,"[12]; cisplatin combo, at 5 µM",-3.04%
same,inhibition,[12]; [31],11.2%
same,inhibition,[12]; [32],-4.17%
same,inhibition,"[12]; single agent, at 5 µM",-8.15%
same,inhibition,"[13]; BGB IC20 combo, at 0.005 µM",5.44%
same,inhibition,"[13]; BGB IC40 combo, at 0.005 µM",-42.6%
same,inhibition,"[13]; BGB IC40 combo, at 0.05 µM",-39%
same,inhibition,[13]; at 0.5 µM,-40.7% (inactive)
same,inhibition,"[13]; cisplatin combo, at 0.05 µM",-44.5%
same,inhibition,"[13]; cisplatin combo, at 0.5 µM",-65.9%
same,inhibition,"[13]; cisplatin combo, at 5 µM",-35.2%
same,inhibition,"[13]; measured here: 5 uM single agent, at 5 µM",-15.7%
same,inhibition,[14]; at 0.5 µM,-12.2% (inactive)
same,inhibition,[14]; [28],-13.6%
same,inhibition,"[14]; measured here: combination with cisplatin, at 0.5 µM",10.3%
same,inhibition,"[14]; measured here: combination with cisplatin, at 5 µM",-12%
same,inhibition,[15]; at 0.5 µM,-10.6% (inactive)
same,inhibition,"[15]; measured here: with BGB IC20, at 0.5 µM",-23%
same,inhibition,"[15]; measured here: with BGB IC20, at 5 µM",17.7%
same,inhibition,"[15]; measured here: with cisplatin IC20, at 0.5 µM",-10.4%
same,inhibition,"[15]; measured here: with cisplatin IC20, at 5 µM",11.5%
same,inhibition,"[15]; single agent, at 5 µM",11%
same,inhibition,[16]; at 0.5 µM,-22.8% (inactive)
same,inhibition,"[16]; measured here: combination with BGB at IC20, at 0.5 µM",-7.62%
same,inhibition,"[16]; measured here: combination with cisplatin at IC20, at 0.5 µM",2.1%
same,inhibition,[17]; at 0.5 µM,-9.81% (inactive)
same,inhibition,"[17]; measured here: combo with BGB at IC20, at 0.5 µM",-13.2%
same,inhibition,"[17]; measured here: combo with cisplatin at IC20, at 0.5 µM",-3.83%
COc1cc(OC)c(C(=O)CCCN2CCCC2)c(OC)c1,outcome,[1],inactive
same,outcome,[10],inactive
same,outcome,[3],inactive
same,fold change,[4]; [19],0.858 (inactive) and 0.948 (inactive) and 0.902 (inactive)
same,fold change,[4]; [20],1.32 and 1.94 and 0.958
same,cell count,[4]; [21],8900 and 10500 and 8390
same,cell count,[4]; [22],10400 and 11000 and 9300
same,z-score,[6]; [23],-0.379 (inactive) and 0.339 (inactive)
same,z-score,[6]; [24],-0.346 and 0.199
same,remaining NAD,[7],10 nM (inactive)
same,luciferase signal,[8],40 AU (inactive)
same,z-score,[9],0.65 (inactive)
C#C[C@]1(O)CC[C@H]2[C@@H]3CCc4cc(O)ccc4[C@H]3CC[C@@]21C,AC50,[1],13.2 µM (active)
same,outcome,[10],inactive
same,z-score,[6]; [23],1.16 (inactive)
same,z-score,[6]; [24],0.428
same,remaining NAD,[7],10 nM (inactive)
same,luciferase signal,[8],76 AU (inactive)
COC1=C(OC)C(=O)C(CCCCCCCCCCO)=C(C)C1=O,outcome,[1],inactive
same,AC50,[10],23.5 µM (active)
same,outcome,[3],inactive
same,fold change,[4]; [19],0.841 (inactive) and 0.881 (inactive) and 0.889 (inactive)
same,fold change,[4]; [20],1.87 and 0.941 and 1.43
same,cell count,[4]; [21],8540 and 8000 and 9340
same,cell count,[4]; [22],10200 and 9080 and 10500
same,z-score,[6]; [23],-0.358 (inactive) and -0.43 (inactive) and 0.294 (inactive)
same,z-score,[6]; [24],0.303 and 0.0167 and -0.141
same,remaining NAD,[7],10 nM (inactive)
same,z-score,[9],-1.85 (inactive) and -2.1 (inactive)
CNNCc1ccc(C(=O)NC(C)C)cc1,outcome,[1],inactive
same,outcome,[2],inactive
same,outcome,[3],inactive
same,fold change,[4]; [19],0.927 (inactive) and 0.93 (inactive) and 0.882 (inactive)
same,fold change,[4]; [20],0.658 and 1.32 and 1.82
same,cell count,[4]; [21],8930 and 9660 and 9580
same,cell count,[4]; [22],9640 and 10400 and 10900
same,SSMD,[18],2.76
same,cell count,[18],7850
same,plate-normalised HSF1 focus index,[18],1.17 (inactive)
same,z-score,[6]; [23],-0.384 (inactive) and 0.576 (inactive)
same,z-score,[6]; [24],-1.08 and 0.362
same,remaining NAD,[7],10 nM (inactive)
same,z-score,[9],-0.975 (inactive) and 0.615 (inactive)
same,inhibition,[11]; [25],-4.96% (inactive) and -7.28% (inactive)
same,inhibition,[11]; [26],0.865% and -3.27%
same,inhibition,[11]; [27],4.15% and 7.38%
same,inhibition,[11]; [28],-4.16% and -2.23%
same,inhibition,[11]; [29],-13.4% and -33.1%
same,inhibition,[11]; [30],33.1% and 11.1%
same,inhibition,"[12]; BGB combo, at 5 µM",11.7% and 16.1%
same,inhibition,[12]; at 0.5 µM,10.7% (inactive) and 6.09% (inactive)
same,inhibition,"[12]; cisplatin combo, at 5 µM",11.5% and 15.1%
same,inhibition,[12]; [31],8.82% and -6.43%
same,inhibition,[12]; [32],7.54% and 20.8%
same,inhibition,"[12]; single agent, at 5 µM",17.8% and 2.31%
same,inhibition,"[13]; BGB IC20 combo, at 0.005 µM",9.83% and 1.87%
same,inhibition,"[13]; BGB IC40 combo, at 0.005 µM",-24.6% and -19.9%
same,inhibition,"[13]; BGB IC40 combo, at 0.05 µM",-27.1% and 7.42%
same,inhibition,[13]; at 0.5 µM,-17.4% (inactive) and -14% (inactive)
